Bioassay records as filed in PubChem.
HCMV inh – qHTS Assay for inhibitors of the human cytomegalovirus (HCMV); HFF cells, HCMV-luciferase reporter, 72 h; active compounds read low; activity change, negative = inhibition, % at 57.5 µM; 410,000 tested, 4.5% active; in the data active = activity change below about -60%; inconclusive = no clear call, values can overlap the other calls; inactive = above about -39%
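HFF cells seeded 16 h at 37C, treated with compounds, infected with luciferase-reporter HCMV at MOI 1 PFU/cell; luciferase read at 72 h post infection, normalized to buffer-only and Salinomycin controls.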
Pf growth 96h – Primary qHTS for delayed death inhibitors of the malarial parasite plastid, 96 hour incubation; P. falciparum luciferase reporter growth, 96 h; Potency, µM (highest dose often 28.7 µM), most hits filed as inhibitors; 320,000 tested, 6.9% active; AID 504834, 2011
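Two parasite generations (96 h, 37 C, 5% CO2) of compound exposure in infected erythrocytes (0.05% parasitemia, 2% hematocrit). Luciferase-reporter P. falciparum; decreased luminescence indicates inhibited growth, aimed at apicoplast-acting delayed death.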
Sm TGR block – qHTS Assay for the Inhibitors of Schistosoma Mansoni Peroxiredoxins; purified TGR, DTNB reduction, TNB absorbance 405 nm; Potency, µM (titrated, usually from 114 µM), actives largely listed as inhibitors; 360,000 tested, 3% active; Schistosoma mansoni thioredoxin glutathione reductase (TGR), Q962Y6; AID 485364, 2010; also: nearly all actives have a fitted effect of over 60% in size
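TGR 20 nM + NADPH 100 uM (dispensed conc.), cpd preinc 15 min RT; start with NADPH (500 uM addition) then DTNB (15 mM addition). Kinetic TNB absorbance, 405 nm filter. Four-parameter Hill fit across titration.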
Giardia FBPA inh – qHTS Assay for Inhibitors of Fructose-1,6-bisphosphate Aldolase from Giardia Lamblia; A8B2U2; purified Giardia FBPA; Potency, µM (series often up to 59.6 µM), hits mostly inhibitors; 290,000 tested, 0.71% active; also: nearly all actives have a fitted effect of over 55% in size
Target sequence (A8B2U2 whole entry, looked up): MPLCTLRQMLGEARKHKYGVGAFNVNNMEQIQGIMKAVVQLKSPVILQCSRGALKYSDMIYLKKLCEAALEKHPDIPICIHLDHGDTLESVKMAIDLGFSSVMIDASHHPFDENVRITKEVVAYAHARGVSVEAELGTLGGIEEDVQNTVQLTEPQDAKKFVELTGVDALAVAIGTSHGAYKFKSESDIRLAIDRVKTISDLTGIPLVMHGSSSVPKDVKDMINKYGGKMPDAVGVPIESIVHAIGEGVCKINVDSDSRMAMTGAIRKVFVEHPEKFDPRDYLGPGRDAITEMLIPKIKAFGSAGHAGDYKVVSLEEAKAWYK
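40 nM FBPA preincubated 10 min at RT with compound (up to 57.5 uM final), then substrate plus GAPDH/TPI/NAD/arsenate coupling and diaphorase/resazurin added. Fluorescence read after 20 min at RT, 525/598 nm.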
Pf growth 48h – Primary qHTS for delayed death inhibitors of the malarial parasite plastid, 48 hour incubation | P. falciparum luciferase growth in erythrocytes, 48 h | Potency, µM (series often up to 28.7 µM), actives largely listed as inhibitors | 310,000 tested, 5.9% active | AID 504832, 2011
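First compound was added to culture medium, then infected red cells at 0.1% parasitemia and 2% hematocrit (final). After incubation at 37 C under 5% CO2, luciferase detection reagent was dispensed and light output recorded.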
A number is an active result; . = inactive; ? = inconclusive; / = not tested or not shown; [ ] = another dose, or the depositor's remark. A selection: hits, their analogues and other compounds. The true share with any hit is near 14%. Unless noted, calls follow the shape of the dose curve; as a rule, active = well fitted curve in the direction sought with a large enough effect; inconclusive = small, poorly fitted or top-dose-only effect, or another doubt; inactive = no such curve, though single readings can be large; an effect the other way counts as inactive or inconclusive.

SMILES | HCMV inh | Pf growth 96h | Sm TGR block | Giardia FBPA inh | Pf growth 48h
C=CCn1cnc2c(c1=O)c1nc3ccccc3nc1n2/N=C/c1cccc(OC)c1 | . | ? | . | . | ?
CCCc1c(C(=O)N/N=C(\CC)c2ccccc2)nnn1-c1nonc1N | -63 | / | / | / | /
CC(=O)Nc1ccc(C(=O)NC(CC(=O)O)c2ccc(Cl)cc2)cc1 (centres undefined) | . | . | . | . | /
Cc1ccccc1-n1c(N)c(C(=O)Nc2ccc(F)cc2)sc1=S | . | . | . | . | .
COc1cccc(C(O)c2ncc(-c3cccc(C(F)(F)F)c3)[nH]2)c1 (centres undefined) | . | / | / | / | /
COc1ccnc(CSC(N)=Nc2ccc(F)cc2)c1 | . | . | 44.7µM | ? | .
CCCNC(=O)c1ccc2c(=O)c(O)c(-c3ccc(C)cc3)[nH]c2c1 | . | ? | . | . | ?
CC1(C)S[C@H]2[C@@H](NC(=O)C(N)c3ccccc3)C(=O)N2[C@H]1C(=O)O (some centres undefined) | / | / | / | . | /
CCCCCNC(=O)c1c[nH]c2ccc(S(=O)(=O)N3CCC4(CC3)OCCO4)cc2c1=O | . | . | . | . | 13.1µM
CC1(C)Cc2c(sc3nc(-c4ccccc4)n(N)c(=O)c23)CO1 | . | ? | . | / | .
Cc1ccc(S(=O)(=O)N[C@@H](CCc2ccccc2)CC(=O)C(C)(C)C)cc1 | / | / | / | .[12.9 µM] | /
O=[N+]([O-])c1cccnc1Oc1ccc(C2SCCS2)cc1 | . | 10µM | . | . | 4.7µM
COC(=O)c1ccc(C2Nc3ccc(/C(C)=N/NC(=O)C(OC)c4ccccc4)cc3C3C=CCC32)cc1 (centres undefined) | . | 4.1µM | 7.9µM | / | ?
Nc1ccc(C(=O)Nc2ccc(OC(F)(F)C(F)F)c(NC(=O)c3ccc(N)cc3)c2)cc1 | -68 | ? | . | . | .
COc1ccccc1N1CCN(Cc2cc3c(cc2O)OCO3)CC1 | . | . | 1.78µM | / | 14.7µM
CC(C)(C)c1ccc(CCC2OCC(C[N+]3(C)CCOCC3)O2)cc1 (centres undefined) | . | 2.62µM | . | . | ?
CCOC(=O)c1cc(-c2ccc(C)o2)nn1CCC#N | . | 12µM | 18µM | . | ?
C=C(C)CSc1nc(-c2ccccc2)cc(-c2ccc(OC)cc2)c1C#N | . | / | . | / | /
CC(Nc1ccc(Br)cc1)C(=O)N/N=C/c1ccccc1OCc1ccccc1 (centres undefined) | . | . | . | . | /
CCOc1ccc(N(CC(=O)Nc2cc(Cl)ccc2C)S(C)(=O)=O)cc1 | . | ? | . | . | ?
O=C1NC(=O)C2(Br)Nc3ccc(Br)cc3C(=O)C2N1 (centres undefined) | . | / | / | / | /
O=C(NCc1csc(-c2ccccc2)n1)c1cc(F)cc2c1OCOC2 | . | . | . | . | .
CC(C)(C)n1ncc2c(=O)n(CC(=O)N3CCc4ccccc43)cnc21 | . | ? | . | . | .
O=C(Nc1ccc2oc(-c3cccc(F)c3)nc2c1)c1ccc2ccccc2c1 | . | / | . | / | /
COc1ccc(C(=O)N2CCCc3ccccc32)cc1 | . | 0.26µM | . | . | .
SMILES | HCMV inh | Pf growth 96h | Sm TGR block | Giardia FBPA inh | Pf growth 48h
COc1ccc(CCNc2nc(N3CCCCC3)nc(N3CCCCC3)n2)cc1OC | . | . | . | . | 13µM
CC12CCC(C(=O)N/N=C/c3ccc(O)cc3)(OC1=O)C2(C)C (centres undefined) | . | . | . | . | .
CCOC(=O)N1CCN(C(=O)c2ccc3oc(CCCc4ccccc4)nc3c2)CC1 | . | 10µM | . | / | .
CCCS(=O)(=O)c1ncc(Cl)c(C(=O)N2CCN(c3ccc(OC)cc3)CC2)n1 | -103 | / | 11µM | / | /
CCN(CC)CCCNC(=O)CN1C(=O)CSc2ccc(S(=O)(=O)N3CCOCC3)cc21 | . | ? | . | . | .
O=S(=O)(NC(=S)NC1CCCCC1)c1ccc(Cl)cc1 | . | 0.52µM | 13µM | . | .
CCN1CCOC(=O)C1CC(=O)Nc1ccccc1C(F)(F)F (centres undefined) | . | / | 10µM | / | /
COc1ccc(CCNC(=O)CSc2nn3c(=O)c(C)nnc3s2)cc1OC | / | 0.21µM | . | . | 5.2µM
CC1(C)N([O-])C(c2cccs2)=C[N+]1=O | . | 10µM | . | . | .
CCN1CCN(C(=O)c2ccc3c(c2)N(Cc2ccc(Cl)cc2)C(=O)c2ccccc2S3(=O)=O)CC1 | -60.6 | / | . | / | /
Cc1cc(NC(=O)CCN2C(=O)C3C4C=CC(C4)C3C2=O)ccc1Br (centres undefined) | -68.3 | . | . | . | .
COc1ccc(OC)c(S(=O)(=O)Nc2cc3c(cc2N2CCCC2)n(C)c(=O)c(=O)n3C)c1 | . | . | 32µM | ? | ?
CN(C(=O)CCCOc1ccc2[nH]c(=O)ccc2c1)C1CCCCC1 | / | 0.6µM | / | . | ?
Cc1cccc(C)c1NC(=O)CN(CC(=O)O)CC(=O)O | . | . | / | / | .
COc1ccc(S(=O)(=O)c2c(O)cc(C)c(NS(=O)(=O)c3ccccc3)c2C)cc1 | . | ? | . | . | .
CCN(Cc1ccccc1)S(=O)(=O)c1ccc(C(=O)Nc2nnc(C)o2)cc1 | . | ? | . | ? | 9.3µM
COC(=O)c1ccc(/C=C/C(=O)OCC(=O)Nc2ncc(Cl)cc2Cl)cc1 | . | ? | . | / | 11.7µM
C[C@H](CO)N1C[C@H](C)[C@@H](CN(C)S(C)(=O)=O)OCc2cnnn2CCCC1=O | . | / | / | / | /
Cc1[nH]n2c(=O)cc(Cc3ccccc3)nc2c1C#N | . | 10µM | . | . | .
COCC1CCN(C(=O)c2ccc3oc(CCc4ccccc4)nc3c2)C1 (centres undefined) | . | / | / | / | /
CCCCN1CC(=O)N2[C@H](c3ccc(OC)cc3)[C@@H]3C(=O)N(CC)C(=O)[C@@H]3[C@]2(Cc2ccccc2)C1=O | . | . | . | . | .
CCC(CCC(=O)Nc1nncs1)C(=O)O (centres undefined) | / | . | . | . | /
CCOc1ccc(NC(=O)Cn2nnc(-c3nc(-c4ccncc4)no3)c2N)cc1 | . | / | . | / | /
C=CCNc1ncnc2c1ncn2[C@H]1CN(CCc2ccccc2)C[C@@H](CO)O1 | . | / | / | / | /
O=C(c1cc(C2CC2)nn1-c1ccccc1)N1CCN(c2ccc(O)cc2)CC1 | . | ? | ? | / | 10.4µM
SMILES | HCMV inh | Pf growth 96h | Sm TGR block | Giardia FBPA inh | Pf growth 48h
O=C(CSc1nc2c(c(C(F)(F)F)n1)CCc1ccccc1-2)NCc1ccccc1 | . | . | . | . | .
O=C(C1CCN(Cc2cn[nH]c2-c2ccc(F)cc2F)CC1)N1CCOCC1 | . | . | . | . | .
COc1ccc(-c2cc(C(=O)N3CCN(C(c4ccccc4)c4ccccc4)CC3)no2)cc1 | . | 12µM | . | . | ?
COCCNc1c2c(nc3ccccc13)CCC2 | . | 9.3µM | . | . | ?
C=CCC(O)c1nc(C(=O)Nc2ccc(F)cc2)cs1 (centres undefined) | . | / | / | / | /
COc1cc(C)nc(-c2csc(C)n2)n1 | -86.5 | ? | . | . | ?
CCOC(=O)Cn1nnnc1CN(Cc1cccs1)Cc1cc2cc(C)cc(C)c2[nH]c1=O | . | 10.4µM | . | ? | /
